Measured values taken from PubChem BioAssay (EPA / NIEHS).
Activity calls are given as the source filed them. How the source made its calls: active means hit-call score of the fitted dose curve at least 0.9, where 1 is the maximum; inactive means score below 0.9.

Legend:
[1] = BSK_3C_TissueFactor: BioMAP Diversity Plus: 3C Assay for Tissue Factor Biomarker Activity (AID 2282997); conditions: BioMAP 3C HUVEC, tissue factor biomarker readout; actives raise or lower the signal
Summary of the method: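 Cells used were primary human umbilical vein endothelial cells. They were dosed with chemical, and after 24 h Tissue Factor was quantified by ELISA. Curves were fitted bidirectionally with DMSO as baseline.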

[2] = BSK_3C_uPAR: BioMAP Diversity Plus: 3C Assay for Urokinase-type plasminogen activator receptor (uPAR) Biomarker Activity (AID 2282998); conditions: BioMAP 3C HUVEC, uPAR biomarker ELISA; actives raise or lower the signal
Summary of the method: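 ELISA readout of uPAR on human vascular endothelium (umbilical vein primary cells), taken 24 h after chemical dosing. Increases and decreases are both fitted relative to DMSO vehicle.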

[3] = BSK_3C_VCAM1: BioMAP Diversity Plus: 3C Assay for Vascular cell adhesion molecule 1 (VCAM1) Biomarker Activity (AID 2282999); conditions: BioMAP 3C HUVEC, VCAM1 ELISA, cytokine-stimulated; actives raise or lower the signal
Summary of the method: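 HUVEC primary cells, 24 h compound exposure; VCAM-1 by ELISA; gain/loss of signal fitted bidirectionally vs DMSO baseline.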

[4] = ATG_NFI_CIS: Attagene CIS-FACTORIAL HepG2 Assay for human Nuclear Factor I (NFI) (AID 2282989); conditions: HepG2 cis-regulatory reporter, NFI response element transcription; actives raise or lower the signal
Summary of the method: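 Transient MRTU transfection of HepG2 → 24 h chemical dosing → total RNA, oligo(dT) RT → PCR, 6-FAM primer extension, HpaI cut → capillary electrophoresis. Endpoint fitted bidirectionally relative to DMSO.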

[5] = biological target: Myc proto-oncogene protein (Homo sapiens) (UniProt P01106); test: ATG_Myc_CIS: Attagene CIS-FACTORIAL HepG2 Assay for human Myelocytomatosis (Myc) Proto-Oncogene Transcription Factor (AID 2282990); conditions: HepG2, Attagene cis-reporter transcription factor activity; actives raise or lower the signal
Summary of the method: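 Transiently transfected HepG2 cells bearing cis-promoter reporter units for endogenous transcription factors; 24 h exposure. Reporter mRNA measured by RT-PCR, 6-FAM primer extension, HpaI cut and capillary electrophoresis; bidirectional fit relative to DMSO.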

[6] = ATG_NF_kB_CIS: Attagene CIS-FACTORIAL HepG2 Assay for human Nuclear Factor Kappa B (NF-kB) (AID 2282991); conditions: HepG2 Attagene cis-factorial NF-kB reporter mRNA; actives raise or lower the signal
Summary of the method: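 DMSO served as negative control and baseline for bidirectional curve fitting. Transiently transfected HepG2 cells were dosed for 24 h, then reporter transcripts were measured by RT-PCR with capillary electrophoresis detection.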

[7] = ATG_NRF2_ARE_CIS: Attagene CIS-FACTORIAL HepG2 Assay for human Nuclear Factor Erythroid 2 Related Factor 2 (NFR2) response to Antioxidant Response Elements (ARE) (AID 2282992); conditions: HepG2 Attagene ARE/NRF2 reporter, transcription factor activity; actives raise or lower the signal
Summary of the method: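 Fluorescence intensity of reporter-specific cDNA fragments, separated by capillary electrophoresis, reflects mRNA induction in transfected HepG2 cells at 24 h. Activity is fitted bidirectionally, DMSO serving as baseline.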

[8] = ATG_Oct_MLP_CIS: Attagene CIS-FACTORIAL HepG2 Assay for human Octamer-Binding Transcription Factor (Oct) (AID 2282993); conditions: HepG2 Attagene cis-factorial Oct reporter, mRNA; actives raise or lower the signal
Summary of the method: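 Transient MRTU transfection of HepG2 → 24 h compound treatment → RNA isolation, reverse transcription, PCR → 6-FAM primer extension, HpaI digest → capillary electrophoresis. Activity fitted both directions against DMSO.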

[9] = biological target: Cellular tumor antigen p53 (Homo sapiens) (UniProt P04637); test: ATG_p53_CIS: Attagene CIS-FACTORIAL HepG2 Assay for human p53 Transcription Factor (AID 2282994); conditions: HepG2 p53 cis-element reporter, Attagene mRNA; actives raise or lower the signal
Summary of the method: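 Transiently transfected HepG2 (multiple cis reporter transcription units); exposure 24 h; reporter RNA via RT-PCR, 6-FAM extension, 2 h HpaI digest at 37 C, CE detection; DMSO baseline.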

Measured: AC50

Myc proto-oncogene protein (Homo sapiens), sequence (P01106 whole entry, looked up): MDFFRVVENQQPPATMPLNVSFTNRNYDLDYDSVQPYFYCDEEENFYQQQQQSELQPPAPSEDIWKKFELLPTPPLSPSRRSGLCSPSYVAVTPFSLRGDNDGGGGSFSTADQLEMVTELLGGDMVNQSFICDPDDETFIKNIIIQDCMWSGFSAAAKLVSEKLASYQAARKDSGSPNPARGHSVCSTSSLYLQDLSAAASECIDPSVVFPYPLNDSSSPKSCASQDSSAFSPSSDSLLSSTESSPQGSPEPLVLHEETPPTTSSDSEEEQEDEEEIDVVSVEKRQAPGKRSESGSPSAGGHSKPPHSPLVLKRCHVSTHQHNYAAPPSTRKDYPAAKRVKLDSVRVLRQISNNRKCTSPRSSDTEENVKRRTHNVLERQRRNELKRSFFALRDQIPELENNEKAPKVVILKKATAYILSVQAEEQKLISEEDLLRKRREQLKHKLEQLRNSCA
Cellular tumor antigen p53 (Homo sapiens), sequence (P04637 whole entry, looked up): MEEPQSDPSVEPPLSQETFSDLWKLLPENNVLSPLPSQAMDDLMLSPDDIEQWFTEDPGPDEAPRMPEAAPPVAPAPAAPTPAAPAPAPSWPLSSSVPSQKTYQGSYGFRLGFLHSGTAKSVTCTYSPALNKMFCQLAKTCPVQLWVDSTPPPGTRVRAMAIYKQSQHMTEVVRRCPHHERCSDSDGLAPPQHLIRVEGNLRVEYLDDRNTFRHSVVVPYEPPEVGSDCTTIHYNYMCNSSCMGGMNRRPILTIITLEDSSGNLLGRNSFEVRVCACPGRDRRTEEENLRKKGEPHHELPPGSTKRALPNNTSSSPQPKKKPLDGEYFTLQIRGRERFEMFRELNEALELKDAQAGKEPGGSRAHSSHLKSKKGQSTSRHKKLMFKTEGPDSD

C=C(F)C(=O)OC(C(F)(F)F)C(F)(F)F
inactive: [1] | [2] | [3]

NC(=O)c1c(Cl)cccc1Cl
active: [1] 0.0671 µM
not listed: [9]
inactive: all other assays above

O=S1(=O)CC=CC1
not listed: [1] | [2] | [3]
inactive: all other assays above

O=C(O)C1=NN(c2ccc(S(=O)(=O)O)cc2)C(=O)C1
inactive: [4] | [5] | [7] | [8] | [9]

Nc1ccc(N)c([N+](=O)[O-])c1
not listed: [4] | [6] | [7]
inactive: all other assays above

NCCN1CCNCC1
inactive: [5] | [6] | [7] | [9]

CC(=O)c1ccc(C)cc1
not listed: [7] | [9]
inactive: all other assays above
